Measured values: PubChem BioAssay (EPA / NIEHS)
“And” between values parts separate entries of the source, which are not always exact repeats. Identical values can stand only once. Results filed as inconclusive are left out. Some compounds were tested as several samples or in several runs, with calls that do not always agree. The source made the active and inactive calls. Rule for the calls: active = hit-call score of the fitted dose curve at least 0.9, where 1 is the maximum; inconclusive = response in the unintended direction; inactive = score below 0.9.

The molecules below were run against Bile acid receptor (Homo sapiens) (UniProt Q96RI1) (assay: OT_FXR_FXRSRC1_1440: Odyssey Thera (OT) 24-hour HEK293T Protein-Complementation Assay for Farnesoid X receptor/SRC-1 Co-activator (AID 2283384)).
Bile acid receptor (Homo sapiens), sequence (Q96RI1 whole entry, looked up, the tested form may be a part): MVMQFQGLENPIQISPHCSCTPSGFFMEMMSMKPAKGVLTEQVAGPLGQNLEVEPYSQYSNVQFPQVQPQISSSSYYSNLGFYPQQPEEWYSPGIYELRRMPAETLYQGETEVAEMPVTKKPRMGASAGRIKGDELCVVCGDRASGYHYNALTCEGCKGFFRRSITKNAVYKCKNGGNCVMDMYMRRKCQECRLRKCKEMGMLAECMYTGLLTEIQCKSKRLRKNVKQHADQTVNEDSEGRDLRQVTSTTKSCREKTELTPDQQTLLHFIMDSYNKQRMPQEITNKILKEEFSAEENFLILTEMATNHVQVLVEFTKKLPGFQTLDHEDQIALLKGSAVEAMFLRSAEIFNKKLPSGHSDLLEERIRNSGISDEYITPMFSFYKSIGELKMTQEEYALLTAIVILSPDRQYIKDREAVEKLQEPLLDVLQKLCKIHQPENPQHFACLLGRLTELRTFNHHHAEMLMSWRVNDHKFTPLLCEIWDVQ
Description: OT_FXR_FXRSRC1_1440 is a cell-based assay that uses HEK293T, a human kidney cell line, with measurements taken at 24 hours after chemical dosing in a 384-well plate.OT_FXR_FXRSRC1_1440 is one of one assay component(s) measured or calculated from the OT_FXR_FXRSRC1_1440 assay. It is designed to make measurements of protein fragment complementation, a form of binding reporter, as detected with fluorescence intensity signals by Protein-fragment Complementation technology.Data from the assay component OT_FXR_FXRSRC1_1440 was analyzed into 1 assay endpoint. This assay endpoint, OT_FXR_FXRSRC1_1440, was analyzed in the positive analysis fitting direction relative to DMSO as the negative control and baseline of activity. Using a type of binding reporter, measures of receptor for gain-of-signal activity can be used to understand the binding at the pathway-level as they relate to the gene NR1H4. Furthermore, this assay endpoint can be referred to as a primary readout, because the performed assay has only produced 1 assay endpoint. To generalize the intended target to other relatable targets, this assay endpoint is annotated to the nuclear receptor intended target family, where the subfamily is non-steroidal.
Protein-fragment complementation assay, or PCA, is a method for the identification and quantification of protein-protein interactions. In the PCA, the proteins of interest ("bait" and "prey") are each covalently linked to fragments of a third protein (e.g. DHFR, which acts as a "reporter"). Interaction between the bait and the prey proteins brings the fragments of the reporter protein in close proximity to allow them to form a functional reporter protein whose activity can be measured.

How did the AC50 turn out when `Nc1ccc(N=Nc2ccccc2)cc1` was run?
Its AC50 is 12.2 µM (active).

Which outcome does the source give for `Clc1ccccc1Cl` here?
Its outcome is “inactive”.

Which outcome does the source give for `CN(C)[C@@H]1C(=O)C(C(N)=O)=C(O)[C@@]2(O)C(=O)C3=C(O)c4c(O)cccc4[C@@](C)(O)[C@H]3C[C@@H]12` here?
Its outcome is “inactive”.

What does the source list for `C[C@]12C=CC3=C4CCC(=O)C=C4CC[C@H]3[C@@H]1CC[C@@H]2O`?
outcome: inactive; AC50: 21.3 µM (active) and 21.2 µM (active) and 19.5 µM (active)

Which AC50 does the source give for `CC(C)(O)c1cnn2c(-c3ccc(F)c(-c4c(F)cccc4C#N)c3)cnc2n1` here?
The AC50 was 64.9 µM (active).

With `OCCOCCO` as the molecule, how does the outcome read?
The outcome was “inactive”.

How did the AC50 turn out when `CN(C)c1ccc(C(=O)c2ccc(N(C)C)cc2)cc1` was run?
The AC50 was 0.699 µM (active).

`ClCCOCCCl` was tested. Which outcome did it give?
The outcome was “inactive”.

How did the AC50 turn out when `CC(C)(OOC(C)(C)c1ccccc1)c1ccccc1` was run?
The AC50 was 65.1 µM (active).

With `CN(C)C(=O)Nc1ccc(Cl)cc1` as the molecule, how does the AC50 read?
The AC50 was 66.9 µM (active).

`Nc1ccc(Cl)cc1N` was tested. Which AC50 did it give?
The AC50 was 33.8 µM (active).

`O=C1CCCO1` was tested. Which outcome did it give?
Its outcome is “inactive”.

How did the outcome turn out when `Nc1ccc(Cc2ccc(N)cc2)cc1` was run?
The outcome was “inactive”.

How did the outcome turn out when `CC(C)COC(=O)c1ccccc1C(=O)OCC(C)C` was run?
The outcome was “inactive”.

`Clc1ccc(C(c2ccc(Cl)cc2)C(Cl)(Cl)Cl)cc1` was tested. Which outcome did it give?
The outcome was “inactive”.

`CCCCCCCCOC(=O)c1ccc(C(=O)OCCCCCCCC)c(C(=O)OCCCCCCCC)c1` was tested. Which outcome did it give?
Its outcome is “inactive”.

How did the outcome turn out when `COP(=S)(OC)SCN1C(=O)c2ccccc2C1=O` was run?
The outcome was “inactive”.

For `CC(C)N(Cc1ccccc1)C(=O)C(C)(C)C`, which outcome is on record?
Its outcome is “inactive”.

`CN(C)c1ccccc1` was tested. Which outcome did it give?
Its outcome is “inactive”.

Which outcome does the source give for `CCOC(=O)[C@]1(c2ccccc2)Oc2ccccc2[C@@H]1N` here?
The outcome was “inactive”.

Which AC50 does the source give for `CCC[CH2][Sn]([Cl])([CH2]CCC)[CH2]CCC` here?
The AC50 was 82 µM (active).

Which outcome does the source give for `CCN(CC)N=O` here?
Its outcome is “inactive”.

For `CCC(C)c1ccc(O)cc1` (centres undefined), which outcome is on record?
Its outcome is “inactive”.

`N#CC(Br)Br` was tested. Which outcome did it give?
The outcome was “inactive”.

How did the outcome turn out when `c1ccc(NNc2ccccc2)cc1` was run?
Its outcome is “inactive”.

How did the outcome turn out when `O=P(OCCCl)(OCCCl)OCCCl` was run?
The outcome was “inactive”.

Which AC50 does the source give for `Cc1cccc(N)c1N` here?
The AC50 was 49.3 µM (active).

For `Nc1ccc([N+](=O)[O-])cc1`, which AC50 is on record?
Its AC50 is 13.3 µM (active).
